In the library only some 1.2% were active in any assay of this set; here they are far more common.
RGS4-Gao reg: human RGS4-Galphao interaction regulation; P09471; Multiplexed bead flow cytometry, RGS4-Galphao binding; actives lie on both sides; binding response (% of control), % at 10 µM; actives 0.33% (n = 220,000); AID 1415; in the data active = binding response below about 49% or above about 150%; inactive = in between;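 note: fluorescent Galphao activated with aluminum fluoride binding bead-coupled RGS4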
Target sequence (P09471 whole entry, looked up): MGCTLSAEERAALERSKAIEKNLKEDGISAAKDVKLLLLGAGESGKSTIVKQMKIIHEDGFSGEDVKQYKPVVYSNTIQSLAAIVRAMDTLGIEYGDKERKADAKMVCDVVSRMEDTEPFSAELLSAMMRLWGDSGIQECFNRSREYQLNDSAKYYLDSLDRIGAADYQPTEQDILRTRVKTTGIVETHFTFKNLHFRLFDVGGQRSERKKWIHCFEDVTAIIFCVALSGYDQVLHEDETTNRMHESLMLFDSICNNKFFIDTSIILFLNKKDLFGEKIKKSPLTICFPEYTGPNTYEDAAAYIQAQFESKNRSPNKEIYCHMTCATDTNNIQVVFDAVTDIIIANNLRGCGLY
RGS16-Gao HTS: regulators of human RGS16-Galphao interaction. bead-based flow cytometry RGS16-Galphao binding, fluorescence; actives lie on both sides. binding response (% of control), % at 10 µM. actives 0.38% (n = 220,000);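 note: Galphao activated by GDP with aluminum fluoride before binding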
Target sequence (O15492 whole entry, looked up): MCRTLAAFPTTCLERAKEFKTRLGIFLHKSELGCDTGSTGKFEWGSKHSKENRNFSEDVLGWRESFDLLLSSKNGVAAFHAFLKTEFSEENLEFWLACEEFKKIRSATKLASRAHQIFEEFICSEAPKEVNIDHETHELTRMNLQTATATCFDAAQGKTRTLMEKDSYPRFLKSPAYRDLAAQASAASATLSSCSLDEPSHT
Target sequence (P09471 whole entry, looked up): as the sequence (P09471 whole entry, looked up) above
RGS7-Gao reg: human RGS7-Galphao interaction regulation. actives 0.35% (n = 220,000). P09471. Multiplexed bead flow cytometry, RGS7-Galphao binding; actives lie on both sides. binding response (% of control), % at 10 µM; in the data active = binding response below about 49% or above about 150%; inconclusive = no clear call, values can overlap the other calls; inactive = in between;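 note: fluorescent Galphao held in activated GDP-AlF4 state binding bead-coupled RGS7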
GSH bead fluor: compound fluoresces at 488/530 nm on GSH beads; GSH beads flow cytometry, compound fluorescence 488/530 nm; hits give high values; fluorescence (KMESF) at 10 µM; actives 0.25% (n = 190,000); in the data active = fluorescence above about 89;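 note: glutathione beads carrying GST-tagged Bcl family fusion proteins plus one bare bead set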
Avidin bead fluor: avidin bead compound fluorescence profile. Avidin beads, compound fluorescence 488/530 nm, flow cytometry; hits give high values. fluorescence (KMESF) at 10 µM. actives 0.38% (n = 220,000); in the data active = fluorescence above about 47
RGS8-Gao: modulates binding of RGS8 to human Galphao; P09471; multiplexed bead flow cytometry; actives lie on both sides; response (percent of control binding), % at 10 µM; actives 0.34% (n = 220,000); in the data active = response below about 60% or above about 140%; inactive = in between;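 note: Galphao activated as the GDP aluminium fluoride complex binding bead-coupled RGS8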
RGS-Gao: RGS4-Galphao interaction regulator (human). actives 99% (n = 1,600). shares compounds with RGS16-Gao HTS. RGS4–Galpha-o binding response, % at 10 µM. multiplexed bead flow cytometry, RGS–Galpha-o binding;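 note: fluorescently labeled Galpha-o bound to GDP with aluminium fluoride binding biotinylated RGS beads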
Avidin counter: biotin-avidin bead binding disruption counter-screen. shares compounds with RGS16-Gao HTS. 1,700 tested, under 10 active. streptavidin beads, fluorescein-biotin binding, flow cytometry. inhibition, % at 10 µM;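 active = inhibition above 50%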;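 note: median green fluorescence of gated singlet beads compared with DMSO control wells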
RGS8-Gao single: RGS8-Galphao interaction regulation, single point confirmation; bead-based flow cytometry RGS8-Galphao binding, fluorescence; actives lie on both sides; binding response (% of control), % at 10 µM; actives 3% (n = 1,700); shares compounds with RGS16-Gao HTS; in the data active = binding response below about 72% or above about 130%; inactive = in between;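 note: Galphao activated as GDP AlF4 complex before binding bead RGS8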
RGS7-Gao confirm: RGS7-Galphao interaction regulation, single point confirmation; shares compounds with RGS16-Gao HTS; bead-based flow cytometry RGS7-Galphao binding; actives lie on both sides; response (percent of control binding), % at 10 µM; actives 7.8% (n = 1,700); AID 1837; in the data active = response below about 75% or above about 130%; inactive = in between;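 note: fluorescent Galphao activated with GDP and aluminum fluoride binding bead-coupled RGS7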
RGS16-Gao single: RGS16-Galphao interaction regulation, single point confirmation; shares compounds with RGS16-Gao HTS; bead-based flow cytometry, RGS16-Galphao binding; actives lie on both sides; response (% of control binding), % at 10 µM; actives 4% (n = 1,700); in the data active = response below about 74% or above about 130%; inactive = in between;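 note: Galphao activated as the GDP aluminium fluoride complex binding bead-coupled RGS16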
RGS4-Gao confirm: confirmation of regulators of human RGS4-Galphao interaction | shares compounds with RGS16-Gao HTS | RGS4-Galphao binding, multiplexed bead flow cytometry; actives lie on both sides | binding response (% of control), % at 10 µM | actives 4% (n = 1,700) | AID 1840; in the data active = binding response below about 74% or above about 130%; inactive = in between
RGS19-Gao conf: RGS19-Galphao interaction regulation, single point confirmation; shares compounds with RGS16-Gao HTS; bead-based flow cytometry RGS19-Galphao binding; actives lie on both sides; response (percent of control binding), % at 10 µM; actives 5% (n = 1,700); AID 1841; in the data active = response below about 50% or above about 160%; inactive = in between
A number is an active result; [ ] = another dose, or the depositor's remark. Unless noted, the rule behind the calls is not given here.

Results for Cc1ccc(NC(=S)NCC(C)C)cc1 ?
RGS4-Gao reg: inactive; RGS16-Gao HTS: inactive; RGS7-Gao reg: inactive; GSH bead fluor: inactive; Avidin bead fluor: inactive; RGS8-Gao: inactive

How did O=C(Cn1c2ccccc2c(=O)c2ccccc21)N/N=C/c1ccc(N2CCCC2)c([N+](=O)[O-])c1 do in these assays?
RGS4-Gao reg: inactive; RGS16-Gao HTS: inactive; RGS7-Gao reg: inactive; GSH bead fluor: inactive; Avidin bead fluor: inactive; RGS8-Gao: inactive

Results for Cc1nc2cc(C(=O)OCC(=O)Nc3cccc(Cl)c3)ccc2n1-c1ccccc1 ?
RGS4-Gao reg: inactive; RGS16-Gao HTS: inactive; RGS7-Gao reg: inactive; GSH bead fluor: inactive; Avidin bead fluor: inactive; RGS8-Gao: inactive

How did O=c1[nH]c(CSc2cccc[n+]2[O-])nc2ccccc12 do in these assays?
RGS4-Gao reg: inactive; RGS16-Gao HTS: inactive; RGS7-Gao reg: inconclusive; Avidin bead fluor: inactive; RGS8-Gao: inactive

Results for O=C(NNc1cc(N2CCOCC2)nc(N2CCOCC2)n1)c1ccc(Cl)cc1Cl ?
RGS4-Gao reg: 21; RGS16-Gao HTS: 10; RGS7-Gao reg: 12; GSH bead fluor: inactive; Avidin bead fluor: inactive; RGS8-Gao: 23; Avidin counter: inactive; RGS8-Gao single: inactive; RGS7-Gao confirm: inactive; RGS16-Gao single: inactive; RGS4-Gao confirm: inactive; RGS19-Gao conf: inactive

Results for C=CCn1c(Cc2ccccc2)n[nH]c1=S ?
RGS4-Gao reg: inactive; RGS16-Gao HTS: 9.3; RGS7-Gao reg: inactive; GSH bead fluor: inactive; Avidin bead fluor: inactive; RGS8-Gao: inactive; RGS-Gao: 95.5; Avidin counter: inactive; RGS8-Gao single: inactive; RGS7-Gao confirm: inactive; RGS16-Gao single: inactive; RGS4-Gao confirm: inactive; RGS19-Gao conf: inactive

What do the screens show for `Cc1cc[n+]2n1CC(O)C2` (stereo not given)?
Avidin counter: inactive; RGS8-Gao single: inactive; RGS7-Gao confirm: inactive; RGS16-Gao single: inactive; RGS4-Gao confirm: inactive; RGS19-Gao conf: inactive

What do the screens show for `S=c1[nH]nc(COc2ccccc2)n1Cc1ccccc1`?
RGS4-Gao reg: inactive; RGS16-Gao HTS: 3.7; RGS7-Gao reg: inactive; GSH bead fluor: inactive; Avidin bead fluor: inactive; RGS8-Gao: 50; RGS-Gao: 80; Avidin counter: inactive; RGS8-Gao single: inactive; RGS7-Gao confirm: inactive; RGS16-Gao single: inactive; RGS4-Gao confirm: inactive; RGS19-Gao conf: inactive

What do the screens show for `CCn1c(SCC(=O)Nc2cc(C(C)(C)C)nn2-c2ccccc2)nnc1-c1cccs1`?
RGS4-Gao reg: inactive; RGS16-Gao HTS: inactive; RGS7-Gao reg: 185[activator]; GSH bead fluor: inactive; Avidin bead fluor: 86; RGS8-Gao: inactive; RGS-Gao: 110; Avidin counter: inactive; RGS8-Gao single: inactive; RGS7-Gao confirm: inactive; RGS16-Gao single: inactive; RGS4-Gao confirm: inactive; RGS19-Gao conf: inactive

What do the screens show for `CCN(CCNC(=O)CN(C)S(=O)(=O)c1cccc2nsnc12)c1ccccc1`?
RGS4-Gao reg: inactive; RGS16-Gao HTS: inactive; RGS7-Gao reg: inactive; GSH bead fluor: inactive; Avidin bead fluor: inactive; RGS8-Gao: inactive

What do the screens show for `O=C(NCCCN1CCCC1)C1CCN(C(=O)c2cc3sccc3n2Cc2ccc(F)cc2)CC1`?
RGS4-Gao reg: inactive; RGS16-Gao HTS: inactive; RGS7-Gao reg: 181.4[activator]; GSH bead fluor: inactive; Avidin bead fluor: 193; RGS8-Gao: inactive; RGS-Gao: 133.9

What do the screens show for `CCCn1c(N)nc2ccccc21`?
RGS4-Gao reg: inactive; RGS16-Gao HTS: inactive; RGS7-Gao reg: inactive; GSH bead fluor: inactive; Avidin bead fluor: inactive; RGS8-Gao: 144[activator]; RGS-Gao: 115; Avidin counter: inactive; RGS8-Gao single: inactive; RGS7-Gao confirm: inactive; RGS16-Gao single: inactive; RGS4-Gao confirm: inactive; RGS19-Gao conf: inactive

How did Nc1nc(SCC(=O)N2CCOCC2)n[nH]1 do in these assays?
RGS4-Gao reg: inactive; RGS16-Gao HTS: inactive; RGS7-Gao reg: 189.5[activator]; GSH bead fluor: inactive; Avidin bead fluor: inactive; RGS8-Gao: inactive; RGS-Gao: 128.7; Avidin counter: inactive; RGS8-Gao single: inactive; RGS7-Gao confirm: inactive; RGS16-Gao single: inactive; RGS4-Gao confirm: inactive; RGS19-Gao conf: inactive

What do the screens show for `COc1cc2c(cc1OC)CN(C(=O)CCCOc1ccc(Cl)cc1Cl)CC2`?
RGS4-Gao reg: inactive; RGS16-Gao HTS: inactive; RGS7-Gao reg: inactive; GSH bead fluor: inactive; Avidin bead fluor: inactive; RGS8-Gao: inactive

Results for COc1cccc(Cn2c(Oc3ccccc3)nc3c2c(=O)n(C)c(=O)n3C)c1 ?
RGS4-Gao reg: inactive; RGS16-Gao HTS: -247; RGS7-Gao reg: inactive; GSH bead fluor: inactive; Avidin bead fluor: inactive; RGS8-Gao: inactive; RGS-Gao: 83

Results for COc1ccc(C(=O)OCc2cc3cccc(C)c3[nH]c2=O)cc1 ?
RGS4-Gao reg: inactive; RGS16-Gao HTS: inactive; RGS7-Gao reg: inactive; GSH bead fluor: inactive; Avidin bead fluor: inactive; RGS8-Gao: inactive

How did O=C(COc1ccc(S(=O)(=O)Nc2ccccc2)cc1)N1CCOCC1 do in these assays?
RGS4-Gao reg: inactive; RGS16-Gao HTS: inactive; RGS7-Gao reg: inactive; GSH bead fluor: inactive; Avidin bead fluor: inactive; RGS8-Gao: inactive

What do the screens show for `CC12C(=O)N(c3nccs3)C(=O)C1C1C=CC2C1` (stereo not given)?
GSH bead fluor: inactive; Avidin counter: inactive; RGS8-Gao single: inactive; RGS7-Gao confirm: inactive; RGS16-Gao single: inactive; RGS4-Gao confirm: inactive; RGS19-Gao conf: inactive

How did CC(=O)Nc1cnc2ccccc2n1 do in these assays?
RGS4-Gao reg: inactive; RGS16-Gao HTS: inactive; RGS7-Gao reg: 181[activator]; GSH bead fluor: inactive; Avidin bead fluor: 102; RGS8-Gao: inactive; RGS-Gao: 113; Avidin counter: inactive; RGS8-Gao single: inactive; RGS7-Gao confirm: inactive; RGS16-Gao single: inactive; RGS4-Gao confirm: inactive; RGS19-Gao conf: inactive
